Data as given in PubChem BioAssay (EPA / NIEHS).
The source made the active and inactive calls. How the source made its calls: active means hit-call score of the fitted dose curve at least 0.9, where 1 is the maximum; inactive means score below 0.9.

read-out: TIMP metallopeptidase inhibitor 2 (TIMP2), TIMP2 (gene 7077); assay: BSK_KF3CT_TIMP2: BioMAP Diversity Plus: KF3CT Assay for TIMP metallopeptidase inhibitor 2 (TIMP2) Biomarker Activity (AID 2283071); conditions: primary human keratinocytes with fibroblasts; actives raise or lower the signal
Experimental: BSK_KF3CT is a cell-based, multiplexed-readout assay that uses keratinocytes and foreskin fibroblasts, a human skin primary cell co-culture, with measurements taken at 24 hours after chemical dosing in a 96-well plate.BSK_KF3CT_TIMP2 is an assay component measured in the BSK_KF3CT assay. It measures TIMP-2 antibody related to regulation of gene expression using ELISA technology.Data from the assay component BSK_KF3CT_TIMP2 was analyzed into 1 assay endpoint. This assay endpoint, BSK_KF3CT_TIMP2, was analyzed with bidirectional fitting relative to DMSO as the negative control and baseline of activity. Using a type of binding reporter, gain or loss-of-signal activity can be used to understand changes in the signaling as they relate to the gene TIMP2. Furthermore, this assay endpoint can be referred to as a primary readout, because this assay has produced multiple assay endpoints where this one serves a signaling function. To generalize the intended target to other relatable targets, this assay endpoint is annotated to the protease inhibitor intended target family, where the subfamily is metalloproteinase inhibitor.
The levels of cell surface (or secreted, indicated by the prefix "s") biomarker endpoints were measured by ELISA. Overt cytotoxicity to cells in confluent adherent cultures (all systems other than the BT system) was assessed by measuring total protein levels using sulforhodamine B (SRB) staining in parallel cultures at the time of biomarker measurements, indicated as SRB endpoints. For proliferation assays for adherent cell types, individual cell types are cultured at sub-confluence and relative cell numbers quantified by SRB staining at time points optimized for each system (48 h: 3C and CASM3C systems; 72 h: BT and HDF3CGF systems; 96 h: SAg system). SRB was performed by staining cells with 0.1% SRB after fixation with 10% TCA and reading wells at 560 nm.Viability and proliferation of PBMC (T cells) was quantified by Alamar Blue reduction for the SAg and BT systems. For PBMC viability (referred to as PBMC Cytotoxicity within the assay endpoint names), cells were plated (75,000/well in a 96-well plate) and then chemical samples added for 1 h before addition of activators, SEB and TSST-1 (20 ng/mL final concentration each). Cells were incubated for 90 h. Then, Alamar Blue (20 uL/well) (Invitrogen, Cat DAL1100) was added for 6 h, and the plates were read with a fluorescence microplate reader at 546/580 nm (excitation/emission). For PBMC proliferation, cells were plated and activated as above but incubated for only 16 h prior to addition of Alamar Blue. Plates were read after 6 h.

Compound | outcome | AC50
O=c1[nH]cnc2c1ncn2[C@H]1CC[C@@H](CO)O1 | inactive | 
O=C(O)c1cccc(C[C@@H]2COc3ccc(OCc4nc5cc(F)ccc5s4)cc3[C@@H]2O)c1 | inactive | 
OC(Cn1cncn1)(Cn1cncn1)c1ccc(F)cc1F | inactive | 
C[C@@H](Oc1ccc(CNC(=O)c2cccnc2Oc2ccc3c(c2)OCO3)c(F)c1)C(=O)O | inactive | 
O=S(=O)(O)CCC(F)(F)C(F)(F)C(F)(F)C(F)(F)C(F)(F)C(F)(F)F | inactive | 
OC(CCl)CCl | inactive | 
CC(=O)c1ccccc1 | inactive | 
NC(N)=O | inactive | 
CCn1nc(C)c2c1C(=O)NCC(c1ccc(O)cc1)=N2 | inactive | 
CCCCC(CC)C(=O)OCCOCCOCCOC(=O)C(CC)CCCC (stereo not given) | inactive | 
O=C(NO)C1(NS(=O)(=O)c2ccc(Oc3ccc(F)cc3)cc2)CCOCC1 | inactive | 
Cc1cccc(O)c1C | inactive | 
CCCOc1ccc(S(=O)(=O)N2CCN(CC)CC2)cc1-c1nc2c(CC)n(Cc3ccccn3)nc2c(=O)[nH]1 | inactive | 
OCc1ccccc1 | inactive | 
C[C@]12C=CC(=O)C=C1CC[C@H]1[C@@H]3C[C@@H](O)[C@](O)(C(=O)CO)[C@@]3(C)C[C@H](O)[C@@]12F | inactive | 
c1ccc2cc3ccccc3cc2c1 | inactive | 
CCOc1ccc2[nH]cc(C(=O)NCc3ccccc3)c(=O)c2n1 | inactive | 
OC[C@H]1O[C@@](CO)(O[C@H]2O[C@H](CO)[C@@H](O)[C@H](O)[C@H]2O)[C@@H](O)[C@@H]1O | inactive | 
Nc1ccn([C@@H]2O[C@H](CO)[C@@H](O)[C@@H]2O)c(=O)n1 | inactive | 
FC(F)C(F)(F)COCC1CO1 (stereo not given) | inactive | 

Compound | outcome | AC50
OC[C@H]1O[C@@H]2O[C@H]3[C@H](O)[C@@H](O)[C@@H](O[C@H]4[C@H](O)[C@@H](O)[C@@H](O[C@H]5[C@H](O)[C@@H](O)[C@@H](O[C@H]6[C@H](O)[C@@H](O)[C@@H](O[C@H]7[C@H](O)[C@@H](O)[C@@H](O[C@H]1[C@H](O)[C@H]2O)O[C@@H]7CO)O[C@@H]6CO)O[C@@H]5CO)O[C@@H]4CO)O[C@@H]3CO | inactive | 
CCCc1ccccc1 | inactive | 
CC(C)c1nnc2ccc(-c3ocnc3-c3cc(F)ccc3F)cn12 | inactive | 
NC(=O)N1c2ccccc2C=Cc2ccccc21 | inactive | 
COS(C)(=O)=O | inactive | 
Cc1nc(-c2ccccn2)ncc1C(=O)Nn1cc(C)c2cc(F)ccc21 | inactive | 
CCCCCCCCCCCCCCCCOS(=O)(=O)O |  | 19.5 µM (active)
CCCCOC(=O)c1ccccc1 | inactive | 
C=CCc1cc(S(=O)(=O)c2ccc(O)c(CC=C)c2)ccc1O |  | 17.3 µM (active)
NC(=O)NN=Cc1ccc([N+](=O)[O-])o1 | inactive | 
CCCCCCCCN(C)C | inactive | 
COc1cc(C(C)C)c2c(c1)S(=O)(=O)N(COc1cc(=O)n3cccc(OCCN4CCCCC4)c3n1)C2=O | inactive | 
CCc1ccc(O)c(C(C)(C)C)c1 |  | 36.5 µM (active)
CCCCN1C(=O)[C@@H]([C@H](O)C2CCCCC2)NC(=O)C12CCN(Cc1ccc(Oc3ccc(C(=O)O)cc3)cc1)CC2 | inactive | 
OCc1c[nH]c2ccccc12 | inactive | 
CC(C)C(=O)Nc1ccc([N+](=O)[O-])c(C(F)(F)F)c1 | inactive | 
OCCNCCO | inactive | 
c1ccc(C(O[C@@H]2CCCN(CCc3ccc4c(c3)OCO4)C2)c2ccccc2)cc1 |  | 3.97 µM (active)
COc1cc2c(c(OC)c1OC)-c1ccc(OC)c(=O)cc1[C@@H](NC(C)=O)CC2 | inactive | 
O=C(Cl)C(F)(F)C(F)(F)C(F)(F)C(=O)Cl | inactive | 
